Laboratory results as given in the supplement of paper PMC10849652.
About 7,900 targets were measured; listed, in parts, are those with a hit and a random draw of the rest. About 0.6% of all pairs of compound and target were hits.

Tests used:
Assay in all cases: log2 fold change, soluble protein after heating vs DMSO (PISA); higher = thermal stabilisation; K562 cells, 10 uM, 30 min; active = over 0.2 and 3.5 SD of the protein, either way, in both replicates (recomputed)
[1] = compound: C1=CC=C(C=C1)[C@H](COC2=CC3=C(C=C2)NC(=O)N3)NC(=O)C4=CC=CN(C4=O)CC5=CC(=C(C=C5)F)F
Summary of the method: (§1)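 K562 cells at 2×10^6 cells/mL were treated for 30 min with 10 μM compound, and aliquots were heated for 3 min over 48°C-58°C before pooling. Extraction used PBS with 0.5% NP-40 at 4°C, and soluble protein was the supernatant after 21,000xg for 90 min, measured by TMTpro 16plex LC-MS/MS with channel sums equalised. Thermal stability values, relative to control samples and from duplicates, are log2 fold changes.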

[2] = compound: CC1=C(SC2=C1C(=N[C@H](C3=NN=C(N32)C)CC(=O)N)C4=CC=C(C=C4)Cl)C
Summary of the method: as §1

[3] = compound: CC1=C2C(=CC=C1)N=C(N(C2=O)C3=CC=CC=C3C)CN4C=NC5=C(N=CN=C54)N
Summary of the method: as §1

[4] = compound: Cc1sc2c(c1C)C(c1ccc(Cl)cc1)=N[C@@H](CC(=O)OC(C)(C)C)c1nnc(C)n1-2
Summary of the method: as §1

[5] = compound: c1ccc([C@@H]2C[C@H]2NC2CCNCC2)cc1
Summary of the method: as §1

Measured: log2 fold change

SNX11 (UniProt Q9Y5W9)
inactive: [1] 0.004 | [2] 0.063 | [3] 0.108 | [4] 0.057 | [5] -0.027

TCOF1 isoform 6 (UniProt Q13428)
inactive: [1] 0.209 | [2] 0.151 | [3] -0.251 | [4] 0.271 | [5] 0.029

SNRPB2 (UniProt P08579)
inactive: [1] 0.083 | [2] 0.002 | [3] -0.044 | [4] 0.07 | [5] 0.02

TBC1D15 isoform 3 (UniProt Q8TC07)
inactive: [1] -0.072 | [2] 0.013 | [3] 0.045 | [4] 0.005 | [5] -0.019

SSX2 (UniProt Q16385)
inactive: [1] 0.008 | [2] -0.024 | [3] 0.038 | [4] -0.021 | [5] 0.023

SUGP1 (UniProt Q8IWZ8)
inactive: [1] 0 | [2] -0.001 | [3] 0.066 | [4] -0.046 | [5] 0.019

SPART (UniProt Q8N0X7)
Chain of UniProt Q8N0X7 (Q8N0X7 whole entry, looked up): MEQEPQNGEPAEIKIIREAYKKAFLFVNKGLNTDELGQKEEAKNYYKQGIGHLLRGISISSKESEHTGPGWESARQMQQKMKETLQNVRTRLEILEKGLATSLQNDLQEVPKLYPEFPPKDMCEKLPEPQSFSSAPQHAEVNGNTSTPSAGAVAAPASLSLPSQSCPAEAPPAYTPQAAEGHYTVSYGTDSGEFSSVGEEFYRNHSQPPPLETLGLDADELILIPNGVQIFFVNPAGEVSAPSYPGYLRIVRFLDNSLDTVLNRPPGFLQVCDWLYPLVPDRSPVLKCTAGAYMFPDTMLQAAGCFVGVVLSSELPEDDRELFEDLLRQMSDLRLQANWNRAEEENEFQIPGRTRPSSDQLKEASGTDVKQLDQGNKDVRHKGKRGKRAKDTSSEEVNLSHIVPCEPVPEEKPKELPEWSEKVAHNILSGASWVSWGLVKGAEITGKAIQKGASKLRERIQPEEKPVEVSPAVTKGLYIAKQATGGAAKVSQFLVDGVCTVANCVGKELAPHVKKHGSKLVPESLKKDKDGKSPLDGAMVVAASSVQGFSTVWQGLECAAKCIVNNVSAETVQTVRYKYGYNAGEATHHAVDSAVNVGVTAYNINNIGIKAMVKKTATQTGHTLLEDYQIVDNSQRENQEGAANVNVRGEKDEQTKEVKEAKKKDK
inactive: [1] -0.028 | [2] 0.043 | [3] 0.065 | [4] 0.018 | [5] -0.002

SPAG9 (UniProt O60271)
inactive: [1] -0.033 | [2] 0.002 | [3] 0.071 | [4] 0.024 | [5] -0.006

SRPRB (UniProt Q9Y5M8)
inactive: [1] -0.005 | [2] 0.014 | [3] 0.034 | [4] -0.017 | [5] -0.016

SMAD2 (UniProt Q15796)
inactive: [1] -0.014 | [2] 0.022 | [3] 0.056 | [4] -0.02 | [5] -0.066

SMG1 (UniProt Q96Q15)
inactive: [1] -0.104 | [2] 0.003 | [3] -0.004 | [4] 0.02 | [5] -0.071

STOM (UniProt P27105)
inactive: [1] 0.06 | [2] -0.019 | [3] -0.014 | [4] -0.021 | [5] 0.082

SPG21 (UniProt Q9NZD8)
inactive: [1] -0.128 | [2] -0.035 | [3] 0.031 | [4] -0.062 | [5] -0.02

TK1 (UniProt K7ERV3)
inactive: [1] 0.038 | [2] 0.091 | [3] 0.083 | [4] 0.029 | [5] 0.015

TMBIM6 isoform 2 (UniProt P55061)
inactive: [1] -0.037 | [2] -0.022 | [3] 0.041 | [4] -0.03 | [5] 0.041

TECR (UniProt Q9NZ01)
inactive: [1] -0.015 | [2] 0.049 | [3] 0.033 | [4] -0.046 | [5] 0

SPINDOC (UniProt Q9BUA3)
inactive: [1] 0.03 | [2] 0.02 | [3] -0.066 | [4] 0.145 | [5] 0.041

TARBP1 (UniProt Q13395)
inactive: [1] -0.058 | [2] 0.048 | [3] 0.081 | [4] -0.073 | [5] -0.027

TAOK3 (UniProt Q9H2K8)
inactive: [1] 0 | [2] 0.057 | [3] 0.002 | [4] -0.003 | [5] -0.024

SLC35F6 (UniProt Q8N357)
inactive: [1] -0.034 | [2] -0.045 | [3] 0.064 | [4] -0.057 | [5] 0.067

STAM2 (UniProt O75886)
inactive: [1] -0.015 | [2] 0.005 | [3] 0.014 | [4] 0.016 | [5] -0.001

SMIM20 isoform 2 (UniProt Q8N5G0)
Chain of UniProt Q8N5G0 (Q8N5G0 whole entry, looked up): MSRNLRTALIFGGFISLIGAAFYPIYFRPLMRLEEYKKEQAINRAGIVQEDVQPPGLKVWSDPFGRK
inactive: [1] 0.019 | [2] -0.034 | [3] 0.081 | [4] -0.125 | [5] -0.1

SLC35B1 isoform 2 (UniProt P78383)
inactive: [1] -0.166 | [2] -0.233 | [3] 0.146 | [4] -0.215 | [5] 0.027

TAMM41 isoform 3 (UniProt Q96BW9)
inactive: [1] -0.012 | [2] 0.1 | [3] 0.09 | [4] -0.06 | [5] 0.001

TLK2 isoform 2 (UniProt Q86UE8)
inactive: [1] 0.006 | [2] 0.021 | [3] 0.041 | [4] -0.007 | [5] 0.051

TJP1 (UniProt Q07157)
inactive: [1] 0 | [2] 0.028 | [3] 0.069 | [4] 0.014 | [5] 0.023

STK11IP (UniProt Q8N1F8)
inactive: [1] 0.035 | [2] 0.026 | [3] -0.02 | [4] 0.05 | [5] -0.048

SMC5 (UniProt Q8IY18)
Chain of UniProt Q8IY18 (Q8IY18 whole entry, looked up): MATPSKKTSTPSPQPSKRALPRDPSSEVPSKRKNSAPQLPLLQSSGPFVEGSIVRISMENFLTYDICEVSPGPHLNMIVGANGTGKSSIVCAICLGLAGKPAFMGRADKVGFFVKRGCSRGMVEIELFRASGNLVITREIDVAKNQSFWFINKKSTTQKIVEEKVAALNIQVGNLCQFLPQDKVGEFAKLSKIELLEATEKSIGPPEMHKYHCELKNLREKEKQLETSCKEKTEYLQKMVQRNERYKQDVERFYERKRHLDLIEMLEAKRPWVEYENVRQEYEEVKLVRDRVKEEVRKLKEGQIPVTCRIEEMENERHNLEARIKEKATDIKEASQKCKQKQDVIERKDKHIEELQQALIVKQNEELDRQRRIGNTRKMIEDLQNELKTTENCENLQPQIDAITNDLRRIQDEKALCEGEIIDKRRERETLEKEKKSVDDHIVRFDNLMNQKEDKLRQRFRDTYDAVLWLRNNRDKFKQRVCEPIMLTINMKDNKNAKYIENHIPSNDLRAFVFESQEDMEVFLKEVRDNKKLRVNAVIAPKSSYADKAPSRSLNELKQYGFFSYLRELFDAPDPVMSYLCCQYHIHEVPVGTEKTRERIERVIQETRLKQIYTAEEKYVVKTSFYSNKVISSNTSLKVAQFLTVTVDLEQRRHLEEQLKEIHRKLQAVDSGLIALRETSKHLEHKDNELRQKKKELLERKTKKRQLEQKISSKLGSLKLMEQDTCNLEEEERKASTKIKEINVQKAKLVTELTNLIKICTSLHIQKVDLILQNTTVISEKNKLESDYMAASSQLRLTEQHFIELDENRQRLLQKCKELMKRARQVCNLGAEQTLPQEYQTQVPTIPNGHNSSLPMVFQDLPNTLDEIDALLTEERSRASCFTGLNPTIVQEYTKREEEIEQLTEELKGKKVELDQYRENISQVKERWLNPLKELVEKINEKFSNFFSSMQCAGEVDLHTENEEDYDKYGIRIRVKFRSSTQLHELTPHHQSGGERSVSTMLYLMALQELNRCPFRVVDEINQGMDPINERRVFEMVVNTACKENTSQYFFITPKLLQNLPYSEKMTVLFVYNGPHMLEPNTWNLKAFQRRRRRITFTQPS
inactive: [1] 0.017 | [2] 0.045 | [3] -0.006 | [4] -0.028 | [5] -0.005

SLC25A4 (UniProt P12235)
Chain of UniProt P12235 (P12235 whole entry, looked up): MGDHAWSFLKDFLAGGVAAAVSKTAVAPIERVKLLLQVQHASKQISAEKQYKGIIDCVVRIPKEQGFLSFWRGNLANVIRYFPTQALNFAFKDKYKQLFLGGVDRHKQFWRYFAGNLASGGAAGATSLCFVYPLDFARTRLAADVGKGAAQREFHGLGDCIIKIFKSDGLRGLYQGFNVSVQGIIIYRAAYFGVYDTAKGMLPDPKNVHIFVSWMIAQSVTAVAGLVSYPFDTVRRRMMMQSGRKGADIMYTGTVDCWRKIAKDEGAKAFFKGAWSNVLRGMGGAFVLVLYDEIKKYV
inactive: [1] -0.001 | [2] -0.034 | [3] 0.062 | [4] -0.049 | [5] 0.05

SNX15 (UniProt Q9NRS6)
inactive: [1] 0.065 | [2] -0.032 | [3] 0.141 | [4] 0.279 | [5] -0.081

SLC39A11 (UniProt Q8N1S5)
Chain of UniProt Q8N1S5 (Q8N1S5 whole entry, looked up): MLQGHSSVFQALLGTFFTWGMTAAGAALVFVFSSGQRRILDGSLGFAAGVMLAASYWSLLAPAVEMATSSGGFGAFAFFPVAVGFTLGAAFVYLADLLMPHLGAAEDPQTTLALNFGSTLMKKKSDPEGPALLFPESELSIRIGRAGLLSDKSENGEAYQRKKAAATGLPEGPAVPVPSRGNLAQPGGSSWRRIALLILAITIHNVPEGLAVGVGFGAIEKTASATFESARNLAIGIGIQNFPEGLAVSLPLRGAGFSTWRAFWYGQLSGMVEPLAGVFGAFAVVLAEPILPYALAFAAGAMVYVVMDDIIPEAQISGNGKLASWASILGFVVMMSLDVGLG
inactive: [1] 0.053 | [2] 0.072 | [3] 0.078 | [4] -0.323 | [5] -0.003

SLC4A2 (UniProt P04920)
inactive: [1] -0.042 | [2] 0.016 | [3] 0.019 | [4] -0.038 | [5] 0.088

TBC1D23 (UniProt Q9NUY8)
inactive: [1] -0.039 | [2] 0.068 | [3] 0.034 | [4] -0.003 | [5] -0.037

SLC44A2 isoform 2 (UniProt Q8IWA5)
Chain of UniProt Q8IWA5 (Q8IWA5 whole entry, looked up): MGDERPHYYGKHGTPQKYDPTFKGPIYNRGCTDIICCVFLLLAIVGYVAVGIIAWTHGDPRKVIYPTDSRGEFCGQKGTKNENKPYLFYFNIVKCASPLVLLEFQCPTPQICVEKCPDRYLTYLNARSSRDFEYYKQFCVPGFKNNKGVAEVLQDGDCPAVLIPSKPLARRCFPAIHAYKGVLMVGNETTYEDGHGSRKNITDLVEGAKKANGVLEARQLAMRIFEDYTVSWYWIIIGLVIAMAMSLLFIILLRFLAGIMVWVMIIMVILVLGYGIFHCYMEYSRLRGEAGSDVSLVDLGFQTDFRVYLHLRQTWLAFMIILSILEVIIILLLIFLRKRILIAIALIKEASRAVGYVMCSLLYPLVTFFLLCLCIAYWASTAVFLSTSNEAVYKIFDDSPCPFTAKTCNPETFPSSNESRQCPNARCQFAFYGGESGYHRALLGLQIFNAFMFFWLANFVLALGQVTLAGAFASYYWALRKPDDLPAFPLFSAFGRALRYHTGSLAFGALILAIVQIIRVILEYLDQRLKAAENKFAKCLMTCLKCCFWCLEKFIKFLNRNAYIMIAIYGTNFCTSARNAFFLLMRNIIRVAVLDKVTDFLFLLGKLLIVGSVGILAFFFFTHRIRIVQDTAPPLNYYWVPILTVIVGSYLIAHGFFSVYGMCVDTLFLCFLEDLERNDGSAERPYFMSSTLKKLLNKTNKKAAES
inactive: [1] 0.002 | [2] 0.077 | [3] -0.022 | [4] -0.045 | [5] 0.065

SP100 isoform 4 (UniProt P23497)
inactive: [1] -0.006 | [2] -0.015 | [3] -0.047 | [4] 0 | [5] 0.024

SLC27A1 (UniProt Q6PCB7)
inactive: [1] -0.02 | [2] 0.161 | [3] 0.293 | [4] 0.11 | [5] -0.029

TBC1D9B (UniProt Q66K14)
inactive: [1] -0.025 | [2] 0.093 | [3] 0.042 | [4] 0.02 | [5] -0.062

TEX30 (UniProt Q5JUR7)
Chain of UniProt Q5JUR7 (Q5JUR7 whole entry, looked up): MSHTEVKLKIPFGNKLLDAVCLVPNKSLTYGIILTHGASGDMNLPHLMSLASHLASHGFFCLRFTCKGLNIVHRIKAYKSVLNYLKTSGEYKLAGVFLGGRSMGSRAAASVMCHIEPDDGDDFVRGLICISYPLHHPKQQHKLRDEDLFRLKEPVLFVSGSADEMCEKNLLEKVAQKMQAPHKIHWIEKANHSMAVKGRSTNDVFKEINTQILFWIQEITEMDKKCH
inactive: [1] -0.162 | [2] -0.141 | [3] 0.235 | [4] 0.12 | [5] 0.052

SYNE2 isoform 2 (UniProt Q8WXH0)
inactive: [1] 0.064 | [2] 0.055 | [3] 0.209 | [4] -0.004 | [5] 0.096

SRSF7 (UniProt Q16629)
inactive: [1] 0.136 | [2] -0.171 | [3] -0.093 | [4] 0.209 | [5] 0.055

SLC7A6 (UniProt Q92536)
inactive: [1] -0.063 | [2] 0.023 | [3] 0.053 | [4] 0.012 | [5] 0.06

SRSF6 (UniProt Q13247)
inactive: [1] -0.071 | [2] -0.453 | [3] -0.109 | [4] 0.217 | [5] 0.015

TFAM (UniProt Q00059)
Chain of UniProt Q00059 (Q00059 whole entry, looked up): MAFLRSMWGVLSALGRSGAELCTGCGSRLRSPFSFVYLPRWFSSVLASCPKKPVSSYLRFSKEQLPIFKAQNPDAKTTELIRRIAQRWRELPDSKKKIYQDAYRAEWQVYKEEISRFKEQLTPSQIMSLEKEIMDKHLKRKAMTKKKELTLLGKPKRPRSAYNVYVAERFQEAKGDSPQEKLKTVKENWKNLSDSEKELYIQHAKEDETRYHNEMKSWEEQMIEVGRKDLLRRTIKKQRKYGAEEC
inactive: [1] 0.062 | [2] -0.046 | [3] -0.018 | [4] 0.108 | [5] 0.009

SMAP (UniProt O00193)
inactive: [1] -0.082 | [2] 0.011 | [3] 0.03 | [4] -0.039 | [5] 0.003

TENT5C (UniProt Q5VWP2)
inactive: [1] 0.017 | [2] 0.25 | [3] 0.122 | [4] 0.116 | [5] -0.35

TIMM44 (UniProt O43615)
inactive: [1] -0.099 | [2] 0.043 | [3] 0.088 | [4] 0.008 | [5] -0.017

STAT5A (UniProt P42229)
Chain of UniProt P42229 (P42229 whole entry, looked up): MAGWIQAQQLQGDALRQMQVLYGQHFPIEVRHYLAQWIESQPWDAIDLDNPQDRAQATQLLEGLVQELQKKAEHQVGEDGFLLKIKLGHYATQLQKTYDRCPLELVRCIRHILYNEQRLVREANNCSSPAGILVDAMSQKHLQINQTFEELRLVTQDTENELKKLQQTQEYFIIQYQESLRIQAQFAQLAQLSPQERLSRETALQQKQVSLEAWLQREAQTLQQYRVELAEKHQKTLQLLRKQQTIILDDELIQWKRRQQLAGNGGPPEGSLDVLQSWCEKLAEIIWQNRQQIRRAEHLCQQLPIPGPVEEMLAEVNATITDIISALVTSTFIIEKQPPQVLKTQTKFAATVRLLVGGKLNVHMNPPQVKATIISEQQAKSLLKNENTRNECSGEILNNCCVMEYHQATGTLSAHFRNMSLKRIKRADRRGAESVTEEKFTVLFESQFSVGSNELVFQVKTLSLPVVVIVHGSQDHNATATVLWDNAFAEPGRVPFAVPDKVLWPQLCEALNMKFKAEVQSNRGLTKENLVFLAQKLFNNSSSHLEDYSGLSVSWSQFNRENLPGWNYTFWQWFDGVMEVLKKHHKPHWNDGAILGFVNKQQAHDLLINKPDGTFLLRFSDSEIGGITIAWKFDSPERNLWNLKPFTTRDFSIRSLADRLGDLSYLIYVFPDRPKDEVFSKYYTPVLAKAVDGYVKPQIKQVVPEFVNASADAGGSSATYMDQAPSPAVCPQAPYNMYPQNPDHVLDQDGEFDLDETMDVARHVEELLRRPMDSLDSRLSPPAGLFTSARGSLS
inactive: [1] -0.028 | [2] 0.058 | [3] 0.134 | [4] -0.006 | [5] 0.008

SNRNP27 (UniProt Q8WVK2)
inactive: [1] 0.027 | [2] -0.058 | [3] 0.021 | [4] 0.023 | [5] 0.044

SNRNP40 (UniProt Q96DI7)
inactive: [1] 0.054 | [2] -0.023 | [3] 0.007 | [4] 0.071 | [5] 0.022

SSR4 (UniProt P51571)
Chain of UniProt P51571 (P51571 whole entry, looked up): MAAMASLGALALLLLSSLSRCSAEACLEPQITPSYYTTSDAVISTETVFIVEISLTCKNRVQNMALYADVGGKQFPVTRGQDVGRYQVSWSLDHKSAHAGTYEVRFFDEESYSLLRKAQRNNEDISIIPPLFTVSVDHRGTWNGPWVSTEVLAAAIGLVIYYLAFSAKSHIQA
inactive: [1] 0.045 | [2] 0.046 | [3] 0.002 | [4] -0.048 | [5] -0.018

SPPL2B (UniProt Q8TCT7)
inactive: [1] 0.039 | [2] 0.132 | [3] 0.049 | [4] 0.024 | [5] -0.022

SLC6A6 (UniProt P31641)
inactive: [1] -0.002 | [2] 0.065 | [3] 0.039 | [4] 0.018 | [5] 0.035

ST3GAL2 (UniProt Q16842)
Chain of UniProt Q16842 (Q16842 whole entry, looked up): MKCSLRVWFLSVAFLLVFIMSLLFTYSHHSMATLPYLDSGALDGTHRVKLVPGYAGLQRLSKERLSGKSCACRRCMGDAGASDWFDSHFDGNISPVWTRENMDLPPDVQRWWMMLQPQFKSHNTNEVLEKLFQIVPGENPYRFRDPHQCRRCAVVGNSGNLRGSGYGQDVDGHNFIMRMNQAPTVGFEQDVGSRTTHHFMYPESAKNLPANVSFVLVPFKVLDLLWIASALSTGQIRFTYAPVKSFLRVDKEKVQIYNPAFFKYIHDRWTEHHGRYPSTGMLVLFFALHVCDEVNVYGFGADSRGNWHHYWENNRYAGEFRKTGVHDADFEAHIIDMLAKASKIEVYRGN
inactive: [1] 0.083 | [2] 0.006 | [3] 0.011 | [4] 0.005 | [5] 0.007
